PubChem BioAssay (NCATS)
Several values for one entry are separate records, joined by “and”; a condition that tells them apart may be missing. Equal entries are not always repeated. Results filed as inconclusive are left out. Values without a mark were called inactive. Activity calls are given as the source filed them. Calls come from the whole dose curve; as a rule, active = well fitted cell-killing curve with a large enough effect in the repeat runs; inconclusive = weak or mixed curves; inactive = flat fitted curve, though single readings scatter.

Assay: qHTS assay for small molecule agonists of the antioxidant response element (ARE) signaling pathway measured by Nrf2-dependant transcriptional activity - cell viability counter screen (AID 720653)
Conditions: ARE-bla HepG2 viability, CellTiter-Glo ATP luminescence, 16 h; max response: hits give low values
Source text: National Center for Advancing Translational Sciences [NCATS] NIH Chemical Genomics Center [NCGC] U.S. Environmental Protection Agency [EPA] National Institutes of Environmental Health Sciences [NIEHS] National Toxicology Program [NTP] Assay Overview: Oxidative stress has been implicated in the pathogenesis of a variety of diseases ranging from cancer to neurodegeneration. The antioxidant response element (ARE) signaling pathway plays an important role in the amelioration of oxidative stress. The CellSensor ARE-bla HepG2 cell line (Invitrogen) can be used for analyzing the Nrf2/antioxidant response signaling pathway. Nrf2 (NF-E2-related factor 2) and Nrf1 are transcription factors that bind to AREs and activate these genes. The CellSensor ARE-bla HepG2 cell line contains a beta-lactamase reporter gene under control of the Antioxidant Response Element (ARE) stably integrated into HepG2 cells. The activation of the report gene under culture conditions can be detected by fluorescence intensity. The cytotoxicity of the compounds against the ARE-bla HepG2 cell line was quantified by measuring the intracellular ATP content.
Assay Protocol Summary: ARE-bla HepG2 cells were dispensed at 2,000 cells/5 ul/well in 1536-well black wall/clear bottom plates using a Multidrop Combi (ThermoFisher Scientific, Waltham, MA) dispenser. After the assay plates were incubated at 37C/5% CO2 for 5 hrs, 23 nL of compounds dissolved in DMSO, positive controls or DMSO only was transferred to the assay plate by a pintool work station (Kalypsys, San Diego, CA). The plates were incubated at 37C/5% CO2 for 16 hrs. After 1 uL of LiveBLAzer B/G FRET substrate was added using a Flying Reagent Dispenser (FRD) (Aurora Discovery, San Diego, CA), the assay plates were incubated at room temperature for 2 hrs. The fluorescence intensity was measured by an Envision (PerkinElmer, Shelton, CT) plate reader. Cell viability using CellTiter Glo viability assay (Promega, Madison, WI) was also measured by adding 4 ul/well of CellTiter-Glo reagent into the same assay plate using a FRD. After 30 min incubation at room temperature, the luminescence intensity in the plates was measured using a ViewLux (PerkinElmer) plate reader.
% is set by controls: 0 for no effect and ±100 for the full control effect; potency is the fitted concentration of half-maximal effect.

| Compound | max response | Potency |
| --- | --- | --- |
| O=c1oc2cc(O)ccc2c2oc3cc(O)ccc3c12 | -3.33% | – |
| CN(C)c1ccc(C2(c3ccc(N(C)C)cc3)OC(=O)c3cc(N(C)C)ccc32)cc1 | 7.4% | – |
| CC1(C)CCC(C)(C)c2cc(C(=O)Nc3ccc(C(=O)O)cc3)ccc21 | -7.97% | – |
| Cc1cc(C(C)(C)CC(C)(C)C)ccc1OCCOCC[N+](C)(C)Cc1ccccc1 | -8.26% | – |
| CN1[C@H]2CC(OC(=O)[C@H](CO)c3ccccc3)C[C@H]1[C@H]1O[C@H]12 (stereo partly drawn) | 0.433% and 4.93% | – |
| Nc1ccc2cc3ccccc3cc2c1 | -4.4% | – |
| c1ccc2c(c1)-c1cccc3c1c-2cc1ccccc13 | -12.4% and -4.83% | – |
| O=Cc1ccc(Cl)c(Cl)c1 | 7.11% | – |
| CC(=O)Nc1ccc(C(=O)CCl)cc1 | – | 39.8 µM (active) |
| O=C1OC2(c3cc(Br)c(O)c(Br)c3Oc3c2cc(Br)c(O)c3Br)c2c(Cl)c(Cl)c(Cl)c(Cl)c21 | -22.4% | – |
| c1cc(OCC2CO2)cc(OCC2CO2)c1 (stereo not drawn) | -40% and -11.6% | – |
| CCCCCC/C(C=O)=C\c1ccccc1 | 3.47% | – |
| CCC(C)Nc1ccc(NC(C)CC)cc1 (stereo not drawn) | – | 22.4 µM (active) |
| CNc1ccc(O)cc1 | -24.5% | – |
| CC1CCC(C(C)C)C(O)C1 (stereo not drawn) | 1.08% | – |
| C/C=C1\C(=O)C[C@H]2[C@@H]3CCC4=CC(=O)CC[C@]4(C)[C@H]3CC[C@]12C | -11.4% | – |
| C=CC(=O)OCCOCCOC(=O)C=C | -8.93% | – |
| CO[C@H]1/C=C/O[C@@]2(C)Oc3c(C)c(O)c4c(O)c(c5c(c4c3C2=O)NC2(CCN(CC(C)C)CC2)N=5)=NC(=O)/C(C)=C\C=C\[C@H](C)[C@H](O)[C@@H](C)[C@@H](O)[C@@H](C)[C@H](OC(C)=O)[C@@H]1C | -17.5% | – |
| O=C(/C=C/c1ccc(O)c(O)c1)OC1C[C@](O)(C(=O)O)C[C@@H](O)[C@H]1O (stereo partly drawn) | -1.61% and -3.17% | – |
| Oc1ccc2cc(SSc3ccc4cc(O)ccc4c3)ccc2c1 | -8.42% | – |
| O=C(OCC(COC(=O)c1ccccc1)(COC(=O)c1ccccc1)COC(=O)c1ccccc1)c1ccccc1 | 3.26% | – |
| c1ccc2c(c1)ccc1cc3c(ccc4ccccc43)cc12 | -11.9% | – |
| CCCCCCCC[N+](CCCCCCCC)(CCCCCCCC)CCCCCCCC | – | 28.2 µM (active) |
| O=C1OC(O)C(C(Cl)Cl)=C1Cl (stereo not drawn) | -27.5% | – |
| O=[N+]([O-])c1cc([N+](=O)[O-])c2ccc(S(=O)(=O)O)cc2c1O | 17.2% | – |
| Cc1cccc(O)c1C | -1.51% | – |
| O=C=Nc1ccc(Cc2ccc(N=C=O)cc2)cc1 | -1.3% and -0.206% | – |
| C=C(C)c1ccccc1 | -8.93% | – |
